Screening data from PubChem.
BH1578 lux ind = inducers of Vibrio cholerae quorum light production without autoinducers, primary screen, BH1578 luxS cqsA deficient, single point; V. cholerae BH1578 lux reporter, luminescence, 6 h; activation, % at 18.7 µM; 0.16% of 350,000 active; in the data active = activation mostly above about 9.7%, no sharp cut-off
TcdB GH inh = TcdB glycohydrolase inhibitors, primary screen, biochemical, single point, plate reader | TcdB glycohydrolase enzymatic assay | AID 652162, 2013 | 0.24% of 350,000 active | inhibition, % at 9.99 µM | Toxin B (Clostridioides difficile), P18177; in the data active = inhibition above about 10%
Target sequence (P18177 whole entry, looked up): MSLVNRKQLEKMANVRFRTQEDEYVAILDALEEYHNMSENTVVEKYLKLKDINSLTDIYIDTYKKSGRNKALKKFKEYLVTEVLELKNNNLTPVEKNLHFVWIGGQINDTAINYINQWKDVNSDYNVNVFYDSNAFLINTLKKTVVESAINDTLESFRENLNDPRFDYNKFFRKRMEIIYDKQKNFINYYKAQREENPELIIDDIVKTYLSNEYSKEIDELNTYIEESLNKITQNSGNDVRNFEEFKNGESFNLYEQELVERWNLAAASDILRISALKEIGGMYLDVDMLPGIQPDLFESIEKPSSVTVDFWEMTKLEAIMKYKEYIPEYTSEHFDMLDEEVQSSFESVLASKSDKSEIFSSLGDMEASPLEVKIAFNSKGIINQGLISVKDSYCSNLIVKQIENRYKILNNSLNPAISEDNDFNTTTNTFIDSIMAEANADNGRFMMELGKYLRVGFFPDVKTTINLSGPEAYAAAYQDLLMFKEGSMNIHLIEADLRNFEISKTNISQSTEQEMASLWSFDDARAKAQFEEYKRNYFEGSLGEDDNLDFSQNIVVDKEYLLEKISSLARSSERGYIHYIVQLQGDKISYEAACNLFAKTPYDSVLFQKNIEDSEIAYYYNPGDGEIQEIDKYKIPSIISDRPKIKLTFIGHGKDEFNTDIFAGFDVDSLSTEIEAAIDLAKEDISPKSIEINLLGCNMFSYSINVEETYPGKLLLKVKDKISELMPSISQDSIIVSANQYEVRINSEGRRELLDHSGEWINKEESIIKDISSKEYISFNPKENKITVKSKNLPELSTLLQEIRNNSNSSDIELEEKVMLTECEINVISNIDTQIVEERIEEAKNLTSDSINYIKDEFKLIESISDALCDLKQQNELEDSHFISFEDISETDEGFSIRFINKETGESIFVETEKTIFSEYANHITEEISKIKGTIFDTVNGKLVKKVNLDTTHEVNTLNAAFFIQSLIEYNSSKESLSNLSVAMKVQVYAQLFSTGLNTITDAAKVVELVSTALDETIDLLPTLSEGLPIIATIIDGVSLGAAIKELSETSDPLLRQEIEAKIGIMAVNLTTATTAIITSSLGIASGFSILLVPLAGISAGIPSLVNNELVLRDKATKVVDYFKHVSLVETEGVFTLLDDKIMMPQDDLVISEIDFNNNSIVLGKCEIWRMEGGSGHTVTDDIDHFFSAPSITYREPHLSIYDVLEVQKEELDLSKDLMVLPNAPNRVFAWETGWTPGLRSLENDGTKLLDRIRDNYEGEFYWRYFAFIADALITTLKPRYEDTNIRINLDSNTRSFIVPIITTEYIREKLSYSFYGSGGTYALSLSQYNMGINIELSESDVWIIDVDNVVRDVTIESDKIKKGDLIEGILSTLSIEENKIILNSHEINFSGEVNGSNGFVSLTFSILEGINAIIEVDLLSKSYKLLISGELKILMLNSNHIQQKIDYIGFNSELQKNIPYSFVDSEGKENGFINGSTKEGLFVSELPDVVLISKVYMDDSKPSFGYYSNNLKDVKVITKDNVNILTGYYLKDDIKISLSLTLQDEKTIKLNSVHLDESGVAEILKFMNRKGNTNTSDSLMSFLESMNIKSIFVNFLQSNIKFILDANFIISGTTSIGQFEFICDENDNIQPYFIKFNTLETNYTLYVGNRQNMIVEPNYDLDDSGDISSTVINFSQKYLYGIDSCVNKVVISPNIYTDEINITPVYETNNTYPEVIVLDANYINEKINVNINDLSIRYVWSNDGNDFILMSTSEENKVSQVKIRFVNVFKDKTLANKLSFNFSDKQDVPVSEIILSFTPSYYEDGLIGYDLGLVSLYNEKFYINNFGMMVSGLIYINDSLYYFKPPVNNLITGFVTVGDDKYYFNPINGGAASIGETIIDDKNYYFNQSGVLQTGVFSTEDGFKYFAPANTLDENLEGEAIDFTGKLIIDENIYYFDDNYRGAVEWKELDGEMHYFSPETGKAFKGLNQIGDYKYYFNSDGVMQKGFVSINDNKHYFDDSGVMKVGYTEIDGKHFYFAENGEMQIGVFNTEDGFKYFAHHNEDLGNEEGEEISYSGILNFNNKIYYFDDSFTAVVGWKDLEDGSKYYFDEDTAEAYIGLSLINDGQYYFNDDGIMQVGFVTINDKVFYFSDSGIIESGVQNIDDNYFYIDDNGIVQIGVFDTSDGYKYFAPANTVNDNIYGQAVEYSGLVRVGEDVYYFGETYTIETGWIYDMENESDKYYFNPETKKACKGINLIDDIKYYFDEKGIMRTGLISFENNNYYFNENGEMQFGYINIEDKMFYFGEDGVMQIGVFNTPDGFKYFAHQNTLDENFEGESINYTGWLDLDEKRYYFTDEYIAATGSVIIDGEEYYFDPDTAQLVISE
CCHFV vOTU inh = CCHFV vOTU protease inhibitors, primary screen, biochemical, Pep-AMC substrate, fluorescence; 0.55% of 370,000 active; inhibition, % at 11.5 µM; Crimean-Congo hemorrhagic fever virus L polyprotein viral ovarian tumor (vOTU) protease …; in the data active = inhibition above about 30%; also: 0% = vehicle wells with enzyme and 100% = no enzyme wells
SSB-PriA inh = inhibitors of Klebsiella pneumoniae PriA binding to SSB C-terminal tail, primary screen, biochemical, AlphaScreen. 0.6% of 430,000 active. PriA–SSB C-terminal tail interaction (Klebsiella pneumoniae). AlphaScreen SSBct-PriA binding, biotinylated peptide. inhibition, % at 33 µM; in the data active = inhibition mostly above about 37%, no sharp cut-off; inactive = mostly below about 20%;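 also: plate controls were negative control peptide for no effect and reference peptide for full effect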
DUSP3 inh = VHR1 phosphatase inhibitors, primary screen, biochemical, absorbance, uHTS. inhibition, % at 13.3 µM. 0.52% of 290,000 active. Dual specificity protein phosphatase 3 (Homo sapiens), P51452. recombinant VHR phosphatase, pNPP absorbance. AID 1654, 2009; in the data active = inhibition above about 50%
SARS 3CLpro inh = SARS-CoV 3CLpro protease inhibitors, primary screen, biochemical, quenched FRET. inhibition, % at 6 µM. 0.14% of 290,000 active. recombinant SARS-CoV 3CLpro, quenched FRET peptide cleavage. Replicase polyprotein 1ab (Severe acute respiratory syndrome coronavirus), P0C6X7; in the data active = inhibition above about 12%
* hit, by the source's call; i = inactive; · = not tested or not shown. A selection: hits, their analogues and other compounds. The true share with any hit is near 1.3%.

SMILES	BH1578 lux ind	TcdB GH inh	CCHFV vOTU inh	SSB-PriA inh	DUSP3 inh	SARS 3CLpro inh
Cc1cccc(Nc2ccc(C(=O)O)cc2[N+](=O)[O-])c1C	i	-1.2	-2.3	5.9	52.6*	8.8
Oc1c(C=C2N=c3ccccc3=N2)sc(=S)n1-c1ccccc1	i	-0.4	-11.0	-3.9	17.7	-4.4
Cc1ccc(O[C@H]2CCCN(C(=O)CCn3ccc(=O)[nH]c3=O)C2)nn1	·	·	·	-7.0	·	·
COc1ccc(CN2CCC(Oc3ccc(C(=O)NCc4ccccn4)cc3)CC2)c(F)c1	·	1.2	10.6	4.0	57.1*	-6.3
COc1ccnc2c1c(=O)n(Cc1c(F)cccc1Cl)c(=O)n2C	i	0.7	-1.2	0.4	50.4*	-2.6
Cc1ccc(C)c(N2CCN(C(=O)c3ccc(Cn4c(=O)[nH]c5ccccc5c4=O)cc3)CC2)c1	-0.6	·	-1.9	9.2	51.2*	0.2
CC/C(C)=N/Nc1ccc(S(=O)(=O)N2CCCC2)cc1[N+](=O)[O-]	4.1	-9.7	2.2	·	4.6	2.4
O=C(Nc1cccc(NC(=O)c2ccco2)c1)c1ccccc1	-0.2	0.4	-8.4	-1.4	57.6*	-2.5
CN(C)CCCn1cnc2c(c1=N)C(c1ccccc1)c1ccc3ccccc3c1O2 (stereo not drawn)	-0.8	0.3	-15.1	51.0*	16.1	-19.9
Cc1cc(C)n(C(=O)c2cc3ccccc3c(=O)o2)n1	16.7*	·	6.4	-3.6	28.7	0.8
CCOC(=O)C1CCN(C(=O)c2ccc3c(c2)NC(=O)/C(=C/c2ccccc2)S3)CC1	2.6	-0.8	15.8	4.6	16.6	6.5
CCCCn1c(-c2ccccc2C)nc2cc3[nH]c(=O)c(C(C)C)nc3cc21	8.3	11.3*	-5.0	-30.0	24.4	-4.1
Cc1ccc(N=C2SC(C(=O)Nc3ccc(OC(F)(F)F)cc3)C(N)=C2C(=O)Nc2c(C)cc(C)cc2C)cc1 (stereo not drawn)	0.3	-0.1	29.7*	17.4	28.2	8.7
O=C(Nc1ccc(N2CCOCC2)c(Cl)c1)c1ccc2c(c1)OCCO2	-1.4	21.0*	9.5	-10.8	-4.8	-4.2
COc1ccccc1NS(=O)(=O)c1cc(NC(=O)c2sccc2C)ccc1N1CCCC1	-0.3	·	-3.4	7.0	52.9*	3.0
Cc1c(C(=O)NN=CC(C)C)[nH]c2ccc([N+](=O)[O-])cc12	·	·	·	-4.7	·	·
O=C(c1ccc2nsnc2c1)N1CCN(CC(O)c2ccco2)CC1 (stereo not drawn)	·	·	·	-4.0	·	·
C=CC#CC[N+]1(CC#Cc2ccccc2)CCOCC1	i	0.7	-0.9	53.6*	8.2	-2.2
CCOc1cccc(CNCCO)c1OCc1ccc(Cl)cc1Cl	-0.2	-3.0	12.8	-4.9	0.2	2.2
CC(C)(C)c1ccc(C(=O)NC(=S)Nc2nc(-c3cccs3)cs2)cc1	·	·	·	0.0	·	·
CCC(CC)n1ccc(C(=O)Nc2nc(-c3ccccn3)cs2)n1	·	·	·	3.5	·	·
CC1(C)Cc2cccc(OCC(=O)N3CCc4cnc(N5CCOCC5)nc4C3)c2O1	·	·	·	-14.0	·	·
O=C(COc1ccccc1)N=C1SC2CS(=O)(=O)CC2N1c1ccc(F)cc1 (stereo not drawn)	-0.3	0.2	-5.2	-10.2	54.2*	-9.7
Cn1cc(-c2cccc(Cl)c2)cc(C#N)c1=O	-0.7	0.0	-23.6	-6.9	23.8	3.0
CC(=NNc1ccnc2cc(Cl)ccc12)c1ccc(N)cc1	·	·	·	71.3*	·	·
SMILES	BH1578 lux ind	TcdB GH inh	CCHFV vOTU inh	SSB-PriA inh	DUSP3 inh	SARS 3CLpro inh
CN(C)c1ccc(C(=O)Nc2nnc(-c3ccc4c(c3)CCCC4)o2)cc1	·	·	·	-24.0	·	·
COc1ccc(-c2cc(C(=O)NC3CCCC3)c3c(C)nn(C4CCS(=O)(=O)C4)c3n2)cc1 (stereo not drawn)	·	·	·	-4.0	·	·
C=CCNC(=S)Nc1sc2c(c1C(=O)OCC)CC(C(C)C)OC2 (stereo not drawn)	i	·	-2.4	60.5*	9.5	5.9
COc1nn(C)cc1C(=O)NCc1ccc2c(c1)OCO2	·	·	·	-2.0	·	·
O=C(NCCc1ccccc1)C1CCCN1C(=O)Nc1ccc(Cl)cc1 (stereo not drawn)	i	1.6	-8.5	2.4	53.3*	2.6
COc1cc(OC)cc(C(=O)N2CCN(C(=O)c3cccs3)CC2)c1	1.5	0.9	-6.9	-15.5	57.6*	-2.4
COC(=O)c1ccccc1NC(=O)Cn1nc2c(Oc3cc(C)cc(C)c3)nc3ccccc3n2c1=O	·	·	·	-6.0	·	·
CCc1ccc2nc(N3CCNCC3)sc2c1	·	·	·	4.0	·	·
CN1CCCN=C1COC(=O)C(O)(c1ccccc1)C1CCCCC1 (stereo not drawn)	29.2*	0.2	-3.2	-10.6	0.9	-1.9
CCN(CC)c1ccc(/C=C2\C(=O)N(c3nnc(C)c(=O)[nH]3)N=C2C)cc1	i	3.3	17.0	78.2*	9.0	-1.9
c1ccc(CN2CCN(C3=Nc4cccc5cccc3c45)CC2)cc1	i	·	7.1	15.3	2.6	-2.7
CCOC(=O)c1c(C)[nH]sc1=S	i	·	3.4	-4.0	-0.8	3.9
CN(C)C(=O)Cn1cc(-c2ccc(F)cc2)cn1	·	·	·	38.0*	·	·
CN(C)[C@@H]1C(=O)C(C(=O)NCN2CCCC2)=C(O)[C@@]2(O)C(=O)C3=C(O)c4c(O)cccc4[C@@](C)(O)C3CC12 (stereo partly drawn)	·	·	·	·	66.4*	4.2
CCOC(=O)c1cc(CC)sc1NC(=O)CC1SC(=N)NC1=O (stereo not drawn)	·	·	·	-2.2	·	·
COC(=O)c1ccc(S(=O)(=O)NCCC(O)c2cc3ccccc3o2)cc1 (stereo not drawn)	·	·	·	0.0	·	·
Cc1nc(N2CCN(C(=O)c3cc(-c4ccccc4)nn3C)CC2)cc(C(F)(F)F)n1	·	·	·	-3.0	·	·
Cc1nc(C(C)C)c(C(=O)Nc2nc(-c3ccccn3)cs2)s1	·	·	·	59.2*	·	·
COc1ccc2[nH]c(=O)c(CN(CCc3ccccc3)Cc3nnnn3CC3CCCO3)cc2c1 (stereo not drawn)	i	·	-13.8	-7.2	8.4	-2.4
COc1ccc(NC(=O)c2ccccc2NC(=O)c2ccccc2)cc1	i	0.0	-0.8	-0.1	-6.2	3.7
Cc1ccc(NC(=O)C2CC(=O)N/C(=N/N=C/c3ccco3)S2)cc1 (stereo not drawn)	-0.3	·	0.3	·	57.9*	1.7
COc1ccc(OC)c(-c2ccc(N3CCN(C(=O)c4cccs4)CC3)nn2)c1	·	·	·	0.0	·	·
CS(=O)(=O)N1CCN(c2ccc([N+](=O)[O-])c(N3CCCC3)c2)CC1	·	·	·	57.3*	·	·
c1ccc2c(c1)ccc1cccnc12	·	·	·	29.4	·	·
C=CC[n+]1c(C)csc1Nc1cccc(Br)c1	i	0.8	5.1	61.4*	4.7	-1.4
CC(=O)Oc1ccc2nc(/C=C/c3ccccc3)oc(=O)c2c1	-0.4	12.3*	-1.8	5.4	17.9	3.4
CN1CCOc2ccc(NS(=O)(=O)c3cccs3)cc2C1=O	·	·	·	-19.0	·	·
O=C(NC(=S)Nc1ccccc1N1CCCC1)c1ccccc1[N+](=O)[O-]	-0.6	·	-0.7	57.4*	27.0	3.2
